Screens deposited in PubChem BioAssay by National Center for Advancing Translational Sciences (NCATS).
Hits are enriched below; roughly 2.8% of the tested compounds scored in any of these assays.
MBNL1 CUG block = MBNL1-poly(CUG) RNA binding inhibition. 280,000 tested, 0.036% active. AID 2675. TR-FRET MBNL1-His/biotin-(CUG)12 binding, 665/545 ratio. Q9NR56. Potency, µM (highest dose often 57.5 µM), for the others: top-dose activity change, negative = inhibition, most hits filed as inhibitors; active = well fitted inhibition curve with a large enough effect in the signal ratio, with a control signal flat, not every such curve was filed as active; inconclusive = small, poorly fitted or top-dose-only effect, or effect the other way, or a change in a side signal; inactive = no such curve, though single readings can be large or run the other way; the % refers to the signal ratio; note: potency is the fitted concentration of half-maximal effect; % is set by controls: 0 for no effect and ±100 for the full control effect
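TR-FRET between His-tagged MBNL1 and biotin-(CUG)12 RNA, detected with Tb anti-His antibody (0.055 ng/ul) and streptavidin-XL665 (5 nM), 60 min at room temperature. Compounds titrated 92 nM to 58 uM; 665/545 nm ratio normalized to buffer and complex controls.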
D3 ag = activates the human D3 dopamine receptor. D3R DiscoveRx beta-arrestin cells, luminescence, 90 min. 410,000 tested, 0.58% active. P35462. AID 652048. max activation, %; in the data active = max activation above about 30%; note: 0% is about no effect
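Agonist-mode cell screen: cells plated at 1500/well and incubated overnight at 37 °C, then exposed to library compounds for 90 min at 37 °C. Detection reagent was added for 30–60 min at room temperature, and luminescence was read.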
a7 integrin act = integrin-mediated muscular dystrophy alleviation activation | alpha7betagal myoblasts, beta-gal FDG fluorescence, 48 h | Potency, µM (top dose mostly 38.3 µM), for the others: at the top dose activation, usual class: activators | 350,000 tested, 0.064% active;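 note: potency is the fitted concentration of half-maximal effect; 100% = response of the positive control SU9516; nearly all actives have a fitted effect of over 60% in size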
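alpha7betagal+/- myoblasts (passage 13, 250/well) treated 48 h at 37C with compounds at 1:260 dilution of DMSO stock. Lysed, then beta-galactosidase activity read as FDG fluorescence (ex 480/em 540) after 30 min, with pre-read for autofluorescence.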
PTHR1 ag = PTHR1 (human) receptor agonism | Potency, µM (titrated, usually from 115 µM), without a hit: top-dose activation, usual class: activators | 410,000 tested, 0.075% active | AID 743266 | HEK293 GP2 PTHR1 cells, GloSensor cAMP luminescence, 1 h; note: potency is the fitted concentration of half-maximal effect; nearly all actives have a fitted effect of over 55% in size
Target sequence (Q03431 whole entry, looked up): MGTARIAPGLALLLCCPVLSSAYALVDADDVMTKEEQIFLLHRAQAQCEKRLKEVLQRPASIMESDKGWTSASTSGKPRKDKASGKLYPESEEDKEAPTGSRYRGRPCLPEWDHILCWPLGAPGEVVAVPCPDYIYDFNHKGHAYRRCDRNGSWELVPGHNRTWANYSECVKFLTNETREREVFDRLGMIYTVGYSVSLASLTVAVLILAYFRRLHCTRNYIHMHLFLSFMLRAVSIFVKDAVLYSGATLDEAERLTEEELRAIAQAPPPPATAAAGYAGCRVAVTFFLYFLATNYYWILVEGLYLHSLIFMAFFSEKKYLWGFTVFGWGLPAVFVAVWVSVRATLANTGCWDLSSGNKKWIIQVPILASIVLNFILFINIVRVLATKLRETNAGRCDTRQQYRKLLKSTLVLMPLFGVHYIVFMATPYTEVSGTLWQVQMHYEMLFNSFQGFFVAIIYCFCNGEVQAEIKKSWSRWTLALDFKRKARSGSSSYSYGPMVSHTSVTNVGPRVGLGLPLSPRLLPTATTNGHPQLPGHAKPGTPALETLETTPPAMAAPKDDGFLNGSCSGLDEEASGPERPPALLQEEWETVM
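HEK-293-derived GP2 cells expressing PTHR1 and a GloSensor cAMP reporter, 3,000/well, plated overnight, given luciferin plus IBMX (each 0.5 mM as added) for 1 h at 37 °C, then compound for 1 h at 37 °C. Luminescence was read after 15 min at room temperature.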
D3 antag = D3 dopamine receptor (human) antagonism; P35462; D3R cells, DiscoveRx beta-arrestin luminescence, antagonist mode; active compounds read low; max response, negative = inhibition, %; 360,000 tested, 2.5% active; in the data active = max response below about -50%; inconclusive = no clear call, values can overlap the other calls; note: % is set by controls: 0 for no effect and ±100 for the full control effect
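Cells plated overnight at 1500 cells/well, then exposed to library compounds with dopamine controls for 90 minutes at 37 degrees C. DiscoveRx reagent added for 30–60 minutes at room temperature; luminescence read, quantitative HTS format.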
CBFb-RUNX1 inh = inhibitors of human CBF-beta and RUNX1 interaction; Q01196+Q13951; AlphaScreen CBFb-His/RUNX1-biotin binding, biochemical; Potency, µM (top dose mostly 59.8 µM), inactives show top-dose activity, negative = inhibition, hits mostly inhibitors; 230,000 tested, under 10 active; note: % of control where 0% means no effect
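His-tagged CBF-beta and biotinylated RUNX1 (30 nM each) were premixed 20 min at room temperature, exposed to compound for 15 min, then given nickel-chelate and streptavidin AlphaScreen beads (50 ng each). After 90 min, AlphaScreen signal was read.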
Numbers without * were called inactive; [ ] = another dose, or the depositor's remark. Unless noted, calls come from the whole dose curve; as a rule, active = well fitted curve in the direction sought with a large enough effect; inconclusive = small, poorly fitted or top-dose-only effect, or another doubt; inactive = no such curve, though single readings can be large; an effect the other way counts as inactive or inconclusive.

COc1ccc(N2C(=O)CN(Cc3ccc(OC)c(OC)c3)C2=S)cc1 was read as MBNL1 CUG block 6.2%, D3 ag -8.2, a7 integrin act -38.1%, PTHR1 ag -2.2%, D3 antag 9.0 and CBFb-RUNX1 inh 5.9%.
`CCCCCCc1ccc(-c2ccc(C#N)cc2)cc1` gave CBFb-RUNX1 inh 16.6%[21.7 µM].
Screening Cc1cc(C)n(C(C)CC(=O)Nc2cccc(C(F)(F)F)c2)n1 (stereo not drawn) returned D3 ag 4.5 and PTHR1 ag -39.3%.
For Cc1cccc(CCN(C(=O)c2snc(C(N)=O)c2N)C(C(=O)NCC2CCCO2)c2ccc(F)cc2)c1 (stereo not drawn) the results were MBNL1 CUG block 13.2%, D3 ag 2.1, a7 integrin act -26.9%, PTHR1 ag -0.9% and D3 antag 8.5.
`COc1ccc(N2Cc3cccc(C(=O)Nc4ccc(C(C)C)cc4)c3C2=O)cc1` gave D3 ag -3.1 and PTHR1 ag -21.6%.
Cc1ccc(C)c(OCCC(=O)NNC(=O)c2cc(C)oc2C)c1 was read as D3 ag 8.5, a7 integrin act 18.7%, PTHR1 ag -4.2% and D3 antag -4.3.
Screening Cc1nn(-c2ccccc2)c(NC(=O)c2cccs2)c(-c2ccccc2Cl)c1=O returned MBNL1 CUG block 6.9%, D3 ag -6.7, a7 integrin act -2.9%, PTHR1 ag -21.7%, D3 antag -59.2* and CBFb-RUNX1 inh 0.4%.
COCOCCn1cc(CN2CCS(=O)(=O)N(Cc3ccc(-c4ccc(Cl)nc4)cc3)C(C(C)C)C2=O)nn1 (stereo not drawn) was read as D3 ag -4.8, a7 integrin act -13.3%, PTHR1 ag -38.5% and D3 antag 12.2.
Screening O=S(=O)(NNc1ncc(C(F)(F)F)cc1Cl)c1ccc(F)cc1F returned D3 ag 2.2, a7 integrin act -36.1%, PTHR1 ag inactive and D3 antag 1.1.
Screening O=C(CCCc1ccccc1)N1CCN(C2CCCCC2)CC1 returned MBNL1 CUG block -8.0%, D3 ag -5.8, a7 integrin act 0.0%, PTHR1 ag -17.9% and D3 antag -84.5*.
`O=C(CSC1=NCCN1)Nc1cccc([N+](=O)[O-])c1` gave MBNL1 CUG block inconclusive, D3 ag -15.2, a7 integrin act -24.9%, PTHR1 ag inactive, D3 antag -64.5* and CBFb-RUNX1 inh 1.5%.
For COc1ccc(F)cc1-c1cc(C(=O)NCc2cccc(C(F)(F)F)c2)[nH]n1 the results were D3 ag -5.5, PTHR1 ag -43.2% and D3 antag -24.1.
Screening COc1ccccc1-c1cc(C(=O)NCc2ccc(F)cc2)no1 returned MBNL1 CUG block -10.2%, D3 ag -28.8, a7 integrin act 28.0%, PTHR1 ag inactive, D3 antag inconclusive and CBFb-RUNX1 inh 9.8%.
`CCCc1nnc(SCC(=O)N2CCCCC2C)n1CC1CCCO1` (stereo not drawn) gave MBNL1 CUG block -24.7%, D3 ag 1.8, a7 integrin act 18.2%, PTHR1 ag inactive, D3 antag -64.7* and CBFb-RUNX1 inh 7.4%.
Screening COc1cccc(COc2ccccc2C2Nc3ccc(Br)cc3C(=O)N2NC(=O)c2ccncc2)c1 (stereo not drawn) returned MBNL1 CUG block -12.7%, D3 ag -22.2, a7 integrin act 13.4%, PTHR1 ag inactive, D3 antag -55.3* and CBFb-RUNX1 inh -0.9%.
`CCN(CC)CCCNC(=O)Cn1nc(C)n2c(cc3sccc32)c1=O` gave D3 ag -16.0 and PTHR1 ag inactive.
CC1CCN(c2ccccc2NC(=S)NC(=O)c2cccs2)CC1 was read as MBNL1 CUG block 15.0%, D3 ag -6.2, a7 integrin act 6.3%, PTHR1 ag inactive, D3 antag -58.2* and CBFb-RUNX1 inh -11.3%.
For COC(C[C@H]1O[C@H]1[C@H](O)[C@H](C)OCc1ccccc1)OC the results were MBNL1 CUG block -2.9%, D3 ag 37.1*, a7 integrin act 9.1%, PTHR1 ag inactive, D3 antag 11.5 and CBFb-RUNX1 inh 6.2%.
CCNC(=O)NC(=O)COC(=O)c1ccccc1SCC(=O)NC(=O)NCC was read as MBNL1 CUG block 4.9%, D3 ag 3.3, a7 integrin act -49.9%, PTHR1 ag -7.2%[57.5 µM], D3 antag -74.7* and CBFb-RUNX1 inh 13.7%.
For O=C(CCN1CCc2ccccc2C1)Nc1ccc(F)cc1 the results were MBNL1 CUG block 5.9%, D3 ag -3.8, a7 integrin act -2.4%, PTHR1 ag -13.1%, D3 antag -66.2* and CBFb-RUNX1 inh 5.1%.
`OCCOCCN1CCN(C2=Nc3ccccc3Sc3ccccc32)CC1` gave MBNL1 CUG block 13.8%, PTHR1 ag -27.3%, D3 antag -66.4* and CBFb-RUNX1 inh 7.8%.
`CCCC(=O)c1c[nH]c(C(=O)NCc2cccnc2)c1` gave MBNL1 CUG block -8.4%, D3 ag -12.2, a7 integrin act -28.2%, PTHR1 ag -3.7%, D3 antag -88.2* and CBFb-RUNX1 inh -0.8%.
Screening Cc1ccc(/C=N/N2C(=S)SC(C)(C)C2N(O)C(=O)Nc2ccc([N+](=O)[O-])cc2)cc1 (stereo not drawn) returned MBNL1 CUG block inconclusive, D3 ag -6.6, a7 integrin act -46.3%, PTHR1 ag -53.8%, D3 antag -58.2* and CBFb-RUNX1 inh -12.0%.
For COc1cc(/C=C2\SC(=O)N(c3ccc(Cl)cc3)C2=O)cc([N+](=O)[O-])c1O the results were MBNL1 CUG block 9.3%, D3 ag -21.8, a7 integrin act 4.5%, PTHR1 ag -7.6%, D3 antag -69.9* and CBFb-RUNX1 inh inconclusive.
`O=c1[nH]c(=O)n(Cc2ccco2)c2c1C(C(F)(F)F)(C(F)(F)F)N=C(c1ccc(F)cc1)N2` gave MBNL1 CUG block 6.0%, D3 ag 56.4*, a7 integrin act 0.0%, PTHR1 ag -30.8%, D3 antag 48.0 and CBFb-RUNX1 inh 3.6%.
O=C(CN1CCN(c2ccccc2O)CC1)NC(c1ccccc1)c1ccccc1 was read as MBNL1 CUG block -8.0%, D3 ag -19.2, a7 integrin act 6.9%, PTHR1 ag inactive, D3 antag -56.2* and CBFb-RUNX1 inh -10.6%.
Cn1c(-c2c(N)n(CCCc3ccccc3)c3nc4ccccc4nc23)nc2ccccc21 was read as MBNL1 CUG block 24.9%, D3 ag 3.6, a7 integrin act -0.2%[7.66 µM], PTHR1 ag inactive, D3 antag 14.3 and CBFb-RUNX1 inh 3.1%.
